Unmarked numbers belong to inactive results. Results filed as inconclusive are left out. Active and inactive are the calls of the source. Unless noted, calls follow the shape of the dose curve; as a rule, active = well fitted curve in the direction sought with a large enough effect in the repeat runs; inconclusive = weak or mixed curves; inactive = no such curve, though single readings can be large; an effect the other way counts as inactive or inconclusive.

Experiment [1] in a line: qHTS assay to identify small molecule agonists of the hypoxia (HIF-1) signaling pathway - cell viability counter screen (AID 1224844; calls by dose curve; also: nearly all actives have a fitted effect of over 50% in size). The procedure, abridged: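 HRE-bla ME-180; 0.5% dFBS; cpd 17 h, 37C, 5% CO2; CellTiter-Glo lum., 30 min RT, post-FRET read, same wells.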
For orientation: qHTS replaces the single test concentration by a dilution series.

The nature of experiment [2]: qHTS assay to identify small molecule agonists of H2AX (AID 1224845; active = well fitted activation curve with a large enough effect in the signal ratio in the repeat runs, not every such curve was filed as active; the % refers to the signal ratio). The procedure, abridged:
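Wild-type CHO-K1 cells plated overnight, then exposed 3 hr at 37C to compounds at 15 concentrations (0.76% DMSO). Lysed, then HTRF anti-pH2AX(S139)-cryptate/anti-H2AX-d2 detection after 24 hr at room temperature; emissions 665 and 620 nm.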

Experiment [3] is described as follows: qHTS assay to identify small molecule agonists of the hypoxia (HIF-1) signaling pathway (AID 1224846; active = well fitted activation curve with a large enough effect in the signal ratio in the repeat runs, not every such curve was filed as active; the % refers to the signal ratio). In outline: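 Reporter induction in HRE-bla ME-180 cells is taken as agonism: cells sit 5 hrs after plating, receive compounds or DMSO only, incubate 17 hrs at 37C under 5% CO2, and are loaded with CCF4-AM for beta-lactamase FRET measurement.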
Experiment [4] can be described thus: qHTS assay to identify small molecule agonists of H2AX - cell viability counter screen (AID 1224847; calls by dose curve; also: top concentration of the series differs between compounds; nearly all actives have a fitted effect of over 30% in size). The procedure, abridged: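 CHO-K1 cells plated overnight at 37C, then exposed 3 h at 37C to compounds at 15 concentrations (0.76% DMSO final). Viability by CellTiter-Glo luminescence after 30 min at room temperature.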
Experiment [5] in a line: qHTS assay to identify small molecule antagonists of the estrogen related receptor (ERR) signaling pathway from Tox21 library (AID 1224848). Also: nearly all actives have a fitted effect of over 50% in size. Also: potency is read from the fitted curve at half-maximal effect. In outline:
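Tox21 10K compounds in DMSO tested for ERR pathway antagonism in NTP's ERR cell line; 18 h, 37 C exposure; ONE-Glo luminescence.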

Experiment [6] in a line: qHTS assay to identify small molecule agonists of the estrogen related receptor (ERR) signaling pathway from Tox21 library (AID 1224849; calls by dose curve; also: nearly all actives have a fitted effect of over 15% in size). Particulars: ERR reporter cell line, ONE-Glo luciferase, 18 h; at 92.4 µM (top of the series) unless noted. The procedure, abridged:
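Tox21 compounds tested for ERR agonism in an NTP reporter cell line: 18 h treatment at 37 C, then ONE-Glo luminescence.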

Experiment [7] is described as follows: qHTS RealTime-Glo MT Cell Viability Assay in HepG2 cells - 24 hour (AID 1224867). Also: nearly all actives have a fitted effect of over 50% in size. In outline: (§1)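 HepG2 suspension premixed with RealTime-Glo reagents is plated at 600 cells per well and left 5 h at 37 C/5% CO2. Compounds in DMSO then go in, and bioluminescence reflecting viable cell number is recorded over 40 h.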
The nature of experiment [8]: qHTS RealTime-Glo MT Cell Viability Assay in HEK293 cells - 32 hour (AID 1224868). Also: top concentration of the series differs between compounds; nearly all actives have a fitted effect of over 50% in size. In outline:
(§2)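 Reads taken at 0, 8, 16, 24, 32 and 40 h from the same wells. HEK293 cells (600/well) carried RealTime-Glo reagents from seeding, with compound added after a 5 h settle at 37 C.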

A short description of experiment [9]: qHTS RealTime-Glo MT Cell Viability Assay in HepG2 cells - 40 hour (AID 1224870). Also: nearly all actives have a fitted effect of over 50% in size. In outline: (§3)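 HepG2 cells mixed with RealTime-Glo MT reagents (NanoLuc plus cell-permeant prosubstrate) were seeded at 600 cells/well, incubated 5 h at 37 C/5% CO2, then pinned with compounds in DMSO; nonlytic luminescence tracked viability during 40 h treatment.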
Experiment [10] in a line: A CellTox Green Cytotoxicity Assay to monitor cytotoxicity in HEK293 cells - 40 hour (AID 1224871). Also: nearly all actives have a fitted effect of over 45% in size. The procedure, abridged: (§4)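 Tox21 screen in HEK293: membrane-impermeant cyanine dye fluoresces on binding dead-cell DNA; compound pinned 5 h post-seeding, plates held at 37 C, signal read repeatedly through 40 h.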
Experiment [11] can be described thus: qHTS RealTime-Glo MT Cell Viability Assay in HEK293 cells - 16 hour (AID 1224872). In outline:
as §2

Experiment [12] is described as follows: qHTS RealTime-Glo MT Cell Viability Assay in HepG2 cells - 8 hour (AID 1224873). Also: nearly all actives have a fitted effect of over 55% in size. The procedure, abridged:
as §3

Experiment [13] is described as follows: qHTS RealTime-Glo MT Cell Viability Assay in HEK293 cells - 40 hour (AID 1224874). Also: nearly all actives have a fitted effect of over 50% in size. The settings on record: RealTime-Glo luminescence; max response: active compounds read low. In outline: (§5)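 HEK293 + NanoLuc + prosubstrate, 600 cells/well; 5 h, 37 C/5% CO2; compound 23 nL in DMSO by pintool; 37 C; luminescence read at 0, 8, 16, 24, 32 and 40 h time points.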
Experiment [14] in a line: A CellTox Green Cytotoxicity Assay to monitor cytotoxicity in HEK293 cells - 24 hour (AID 1224875). Also: nearly all actives have a fitted effect of over 45% in size. The procedure, abridged:
as §4

The nature of experiment [15]: A CellTox Green Cytotoxicity Assay to monitor cytotoxicity in HepG2 cells - 16 hour (AID 1224876). Also: nearly all actives have a fitted effect of over 45% in size. In outline: (§6)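 Measurements at 0, 8, 16, 24, 32 and 40 h of treatment captured CellTox Green fluorescence in HepG2 cells that had been co-plated with reagent and preincubated 5 h at 37 C/5% CO2.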
Experiment [16] in a line: qHTS RealTime-Glo MT Cell Viability Assay in HepG2 cells - 32 hour (AID 1224877). Also: nearly all actives have a fitted effect of over 55% in size. The procedure, abridged: as §1
Experiment [17] can be described thus: A CellTox Green Cytotoxicity Assay to monitor cytotoxicity in HepG2 cells - 24 hour (AID 1224878). Also: nearly all actives have a fitted effect of over 45% in size. The procedure, abridged: as §6
The nature of experiment [18]: A CellTox Green Cytotoxicity Assay to monitor cytotoxicity in HepG2 cells - 40 hour (AID 1224879). Also: nearly all actives have a fitted effect of over 40% in size. In outline:
as §6

Experiment [19] is described as follows: qHTS RealTime-Glo MT Cell Viability Assay in HEK293 cells - 0 hour (AID 1224880). The procedure, abridged: as §5
Experiment [20] can be described thus: A CellTox Green Cytotoxicity Assay to monitor cytotoxicity in HEK293 cells - 0 hour (AID 1224869). Also: nearly all actives have a fitted effect of over 50% in size. The procedure, abridged:
as §4
% is scaled to controls: 0 for no effect and ±100 for the full control effect.

On to `Cc1cc(C)cc(OP(=O)(Oc2cc(C)cc(C)c2)Oc2cc(C)cc(C)c2)c1`, for which the Potency entry in experiment [1], in experiment [2], in experiment [4], in experiment [5], in [7] and in experiment [8] was “inactive” each time. The Potency entry in [9], in [10], in [11], in experiment [12], in experiment [14] and in experiment [15] was “inactive” each time. Besides, the Potency result in experiment [16], in experiment [17], in [18] and in [19] was “inactive” throughout. Also, the compound was called inactive in [3]. In addition, the activity change, positive = activation in experiment [6] is 0.886%. For the same compound, in [13], the max response is -16.9%.

Regarding `Cn1cc(C2=C(c3cn(C4CCN(Cc5ccccn5)CC4)c4ccccc34)C(=O)NC2=O)c2ccccc21`, the Potency entry in experiment [1], in experiment [2], in experiment [4], in experiment [20], in [10] and in experiment [11] was “inactive” throughout. For the same compound, the Potency entry in experiment [14], in experiment [17] and in experiment [19] was “inactive” throughout. In addition, the result in experiment [3] was inactive. Moreover, in experiment [6], the activity change, positive = activation is -11.8% [at 42.5 µM].

As to `CCOCCOC(C)=O`, the Potency result in experiment [1], in experiment [2], in experiment [4], in experiment [5], in experiment [7] and in experiment [8] was “inactive” each time. Further, the Potency result in experiment [20], in experiment [9], in experiment [10], in experiment [11], in experiment [12] and in [14] was “inactive” in each case. Moreover, the Potency result in experiment [15], in experiment [16], in experiment [17], in experiment [18] and in experiment [19] was “inactive” throughout. The outcome in experiment [3] was inactive. The max response in experiment [13] was 4.22%.

As for `CCCCCCCCCCBr`, the Potency entry in experiment [1], in experiment [2], in experiment [4], in [5], in experiment [7] and in experiment [8] was “inactive” each time. Further, the Potency entry in experiment [20], in experiment [9], in experiment [10], in experiment [11], in experiment [12] and in experiment [14] was “inactive” throughout. Further, the Potency entry in experiment [16], in [17], in experiment [18] and in [19] was “inactive” throughout. For the same compound, the compound was classed as inactive in experiment [3]. For the same compound, the activity change, positive = activation in experiment [6] was 1.61%. Moreover, the max response in experiment [13] was -10.6%.

For the compound `COP(N)(=S)OC`, the Potency entry in experiment [1], in experiment [2], in experiment [4], in experiment [5], in experiment [8] and in [20] was “inactive” in each case. Moreover, the Potency result in [9], in [10], in experiment [11], in experiment [14], in experiment [15] and in [16] was “inactive” throughout. For the same compound, the Potency entry in experiment [17], in [18] and in experiment [19] was “inactive” in each case. In experiment [3], the outcome was inactive. In addition, in [6], the activity change, positive = activation was 3.3%. The max response in experiment [13] is 0.707%.

As to `C=COCCCl`, the Potency result in [1], in experiment [2], in experiment [4], in [5], in experiment [7] and in [8] was “inactive” throughout. The Potency entry in experiment [9], in [10], in experiment [11], in [12], in [14] and in experiment [15] was “inactive” each time. The Potency entry in experiment [16], in [17], in [18] and in experiment [19] was “inactive” each time. Moreover, the compound was classed as inactive in [3]. For the same compound, the activity change, positive = activation in [6] was 14.7%. Further, the max response in [13] was 15.2%.

Consider `C=CC(=O)N(C)C`, for which the Potency result in [1], in experiment [2], in experiment [4], in experiment [5], in experiment [7] and in experiment [8] was “inactive” throughout. In addition, the Potency result in experiment [20], in experiment [10], in experiment [11], in [12], in [14] and in [15] was “inactive” throughout. Also, the Potency entry in experiment [17], in experiment [18] and in [19] was “inactive” throughout. The compound was classed as inactive in [3]. Besides, the activity change, positive = activation in [6] was -4.19%. In experiment [13], the max response was -0.539%.

Take `COC(=O)N(C(=O)N1CO[C@@]2(C(=O)OC)Cc3cc(Cl)ccc3C2=N1)c1ccc(OC(F)(F)F)cc1`: the Potency result in experiment [1], in experiment [2], in [4], in experiment [7], in [20] and in experiment [9] was “inactive” in each case. The Potency result in [14], in [15], in [16], in experiment [17], in experiment [18] and in experiment [19] was “inactive” each time. In addition, in experiment [3], the compound was classed as inactive. Also, the Potency in [5] is 8.35 µM (active). For the same compound, in experiment [6], the activity change, positive = activation was -47.5%.

The values above are taken from PubChem BioAssay (Tox21).
